This is part of a sample that, as a whole, favours compounds with a hit. Of some 83,000 tested, about 20% had one in any assay.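 Assay: single dose, 48 h. Readout: percent growth (0 = no net growth; negative = cell death). Active: <10.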 Values without a mark were called inactive. Active and inactive are the calls of the source.

Common to all, as to test: NCI-60 one-dose screen, 48 h (100 = growth as untreated, 0 = no growth, -100 = all killed)
Common to all, as to conditions: 10 µM unless noted

Experiment [1] concerns T-47D breast.
Experiment [2] relates to BT-549 breast.
Experiment [3] has as its system MDA-MB-435 melanoma.
In experiment [4] the test system is SW-620 colon.
Experiment [5] relates to MCF7 breast.
The test system of experiment [6] is HCT-116 colon.
In experiment [7] the test system is HCC-2998 colon.
Experiment [8] relates to KM12 colon.

Turning to `CN1CCN(c2cc(Nc3cc(C4CC4)[nH]n3)nc(Nc3ccc(CC(=O)NCc4cccc(F)c4)cc3)n2)CC1`, the growth in experiment [1] is 64.5%; in experiment [2] it was 43.2%; in experiment [3] it was 24.9%; in experiment [4], 11.5%; in experiment [5] it was 20%; in experiment [6], 8.53% (active). For the same compound, the growth in experiment [7] is 35.1%; in experiment [8], 9.2% (active).

In the case of `CCOC(=O)c1nn(-c2ccc(S(N)(=O)=O)cc2)c2nc(C)cc(=O)n12`, the growth in experiment [1] is 106%; in experiment [2], 106%; in experiment [3] it was 105%; in experiment [4] it was 106%; in experiment [5], 92.4%; in experiment [6] it was 106%. The values for the growth in experiment [7] and in experiment [8] were 109% and 102%, respectively.

Take `OB1OCc2cc(/C=C/c3cccc(C(F)(F)F)c3)ccc21`: the growth in experiment [1] was 20.4%; in experiment [2], 8.09% (active); in experiment [3] it was 20.8%; in experiment [4] it was 15.5%; in experiment [5], 21.8%; in experiment [6], 0.518% (active). Moreover, the figures for the growth in experiment [7] and in experiment [8] were 32.5% and 14.6%, respectively.

Consider `N=C(N)c1ccc(-c2ccc(-c3ccccc3)o2)cc1`, for which the growth in experiment [1] is -46% (active); in experiment [2], 40.8%; in experiment [3], -91.2% (active); in experiment [4], -75.7% (active); in experiment [5] it was -57.2% (active); in experiment [6], -100% (active). In addition, the growth in experiment [7] was -74.5% (active); in experiment [8] it was -80.3% (active).

With `CCC1=C[C@@H]2C[C@]3(C(=O)OC)c4[nH]c5ccccc5c4CC[N@+](CC(=O)Nc4cc5c(cc4OC)N(C)[C@H]4[C@@](O)(C(=O)OC)[C@H](OC(C)=O)[C@]6(CC)C=CCN7CC[C@]54[C@@H]76)(C2)[C@H]13`, the growth is 105% in experiment [1]; 111% in experiment [2]; 105% in experiment [3]; 100% in experiment [4]; 103% in experiment [5]; 102% in experiment [6]. For the same compound, the growth in experiment [7] is 110%; in experiment [8], 104%.

For `CCN(CC)c1ccc(\C=N/N=C(N)/C(N)=N\N=C/c2ccc(N(CC)CC)cc2)cc1`, the growth in experiment [1] was 104%; in experiment [2], 104%; in experiment [3], 101%; in experiment [4], 104%; in experiment [5] it was 106%; in experiment [6], 105%. Also, the growth in experiment [7] was 114%; in experiment [8], 106%.

`Cc1cc(=O)n(C(=O)Nc2ccccc2Cl)c2cc(O)ccc12`: the growth in experiment [1] is 97.1%; in experiment [2] it was 94.4%; in experiment [3] it was 104%; in experiment [4], 93.7%; in experiment [5] it was 101%; in experiment [6], 101%. The growth in experiment [7] was 98.5%; in experiment [8], 98.1%.

As to `O=C1/C=C/[C@@H](O)[C@@H]2C[C@@H](O)C[C@H]2/C=C/CCC[C@H](CCc2ccccc2)O1`, the growth was 15.1% in experiment [1]; 9.81% (active) in experiment [2]; 5.95% (active) in experiment [3]; -9.76% (active) in experiment [4]; -3.62% (active) in experiment [5]; -73.6% (active) in experiment [6]. Moreover, the growth in experiment [7] was 15.9%; in experiment [8] it was -50.5% (active).

Consider `Cc1c[n+](Cc2ccc3ccccc3c2)cn1Cc1ccc2ccccc2c1`, for which the growth in experiment [1] is -8.03% (active); in experiment [2], -2.98% (active); in experiment [3], -20.9% (active); in experiment [4], 36.8%; in experiment [5], 18.5%; in experiment [6], 23.2%. The results for the growth in experiment [7] and in experiment [8] were 14.8% and -44.7% (active), respectively.

Regarding `O=C(CSc1oc(-c2ccccc2)nc1S(=O)(=O)c1ccccc1)Nc1ccc(F)cc1`, the growth in experiment [1] was 69.8%; in experiment [2], 78.4%; in experiment [3] it was 94.8%; in experiment [4] it was 96.5%; in experiment [5], 92.6%; in experiment [6], 52.6%. Also, the growth in experiment [7] was 104%; in experiment [8] it was 86.6%.

In the case of `COc1ccc(OC)c(Nc2nnc(-c3ccc(O)c(OC)c3)o2)c1`, the growth in experiment [1] is 43.9%; in experiment [2], 79.4%; in experiment [3], 85%; in experiment [4], 78.6%; in experiment [5], 77.7%; in experiment [6], 63.8%. In addition, the growth was 90.6% in experiment [7] and 20.4% in experiment [8].

`O=C(Nc1cccc(-c2ccc(Cl)c(C(F)(F)F)c2)c1)C1CCN(Cc2cccc3cccnc23)CC1`: the growth in experiment [1] was -55.8% (active); in experiment [2], 63.5%; in experiment [3], -83.7% (active); in experiment [4] it was -83% (active); in experiment [5], -89.9% (active); in experiment [6], -75% (active). Further, the growth was -83.5% (active) in experiment [7] and -27.4% (active) in experiment [8].

`C=C1C(=O)O[C@H]2[C@H]1CC/C(COC(=O)C(=O)c1cn(C)c3ccc(Cl)cc13)=C\CC[C@@]1(C)O[C@@H]21`: the growth in experiment [1] was -55.6% (active); in experiment [2], -74.5% (active); in experiment [3], -81.3% (active); in experiment [4] it was -69.1% (active); in experiment [5], -54.3% (active); in experiment [6], -96.4% (active). Besides, the growth in experiment [7] was -80.3% (active); in experiment [8], -49.7% (active).

Consider `O=C1c2ccccc2-c2c1c1c(=O)[nH]c3ccccc3c1n2Cc1ccccc1`, for which the growth is 62.6% in experiment [1]; 29.5% in experiment [2]; 71.1% in experiment [3]; 79.8% in experiment [4]; 56.5% in experiment [5]; 41% in experiment [6]. Besides, the growth in experiment [7] was 55.4%; in experiment [8], 71.2%.

For `Clc1cccc(Nc2ncnc3ccc(-c4cnc5[nH]ccc5c4)cc23)c1`, the growth in experiment [1] was 28.3%; in experiment [2], 77.4%; in experiment [3] it was 88.3%; in experiment [4], 107%; in experiment [5] it was 48.3%; in experiment [6] it was 75.1%. Moreover, the values for the growth in experiment [7] and in experiment [8] were 95% and 72.6%, respectively.

These data come from PubChem BioAssay (NCI).
